From PubChem BioAssay
CtBP-E1A inh: blocks the CtBP interaction with E1A; AlphaScreen GST-E1A/His-CtBP binding, 1536-well; stronger effect = lower value; activity change, % (concentration not given with the values); actives 0.49% (n = 340,000); AID 651724; in the data active = activity change below about -65%; inconclusive = mostly about -30% to -63%; note: % is set by controls: 0 for no effect and ±100 for the full control effect
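Homogeneous bead-based format: GST-tagged E1A captured on glutathione donor beads, His-tagged CtBP on nickel acceptor beads; compounds precede bead addition by 2 h at 37 °C.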
ATXN2 expr inh: inhibitors of ATXN2 expression. HEK-293 ATXN2-luciferase reporter, luminescence, 24 h. Potency, µM (titrated, usually from 57 µM), without a hit: at the highest dose activity change, negative = inhibition, usual class: inhibitors. actives 0.72% (n = 360,000); note: potency is the fitted concentration of half-maximal effect; % is set by controls: 0 for no effect and ±100 for the full control effect; nearly all actives have a fitted effect of over 55% in size
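qHTS (up to 57 uM final) was run with 24 h compound exposure of reporter cells at 37 °C. Each well was multiplexed: SteadyGlo luminescence measured ATXN2-luciferase expression after a fluorogenic Gly-Phe-AFC viability readout (25 uM final).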
HepG2 tox: kills HepG2 cells in TGF-b inhibitor counter-screen. AID 588856. Potency, µM (titrated, usually from 46.1 µM), for inactives: top-dose activity change, negative = cytotoxicity, hits mostly cytotoxic. HepG2 CAGA-GFP viability, ATP luminescence, 18 h. actives 0.76% (n = 410,000); note: potency is the fitted concentration of half-maximal effect
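CellTiter-Glo luminescence gave cytotoxicity after 18 hours at 37 degrees C. The cells were HepG2 CAGA-GFP in 1% FBS DMEM, stimulated with 500 pg/mL TGF-beta after compound addition. %Activity was normalised to no-cell wells (complete cell-killing) and DMSO (no toxicity), and curves were fitted and classified.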
ATXN viability: viability counter-screen for ATXN expression inhibitors; AID 651635; actives 0.49% (n = 400,000); S2 cells (HEK-293 line with an ATXN2-luciferase reporter) viability, CellTiter-Fluor protease fluorescence, 24 h; Potency, µM (doses to about 56.7 µM), most hits filed as cytotoxic; note: potency is the fitted concentration of half-maximal effect; nearly all actives have a fitted effect of over 40% in size
Six1-Eya2 blk: blocks human Six1 binding to Eya2; Q15475+O00167; AlphaScreen GST-Six1/His-Eya2 binding, biochemical; stronger effect = lower value; activity change, % (concentration not given with the values); actives 0.56% (n = 360,000); AID 651725; in the data active = activity change below about -65%; inconclusive = mostly about -30% to -63%; note: % is set by controls: 0 for no effect and ±100 for the full control effect
Target sequence (O00167 whole entry, looked up): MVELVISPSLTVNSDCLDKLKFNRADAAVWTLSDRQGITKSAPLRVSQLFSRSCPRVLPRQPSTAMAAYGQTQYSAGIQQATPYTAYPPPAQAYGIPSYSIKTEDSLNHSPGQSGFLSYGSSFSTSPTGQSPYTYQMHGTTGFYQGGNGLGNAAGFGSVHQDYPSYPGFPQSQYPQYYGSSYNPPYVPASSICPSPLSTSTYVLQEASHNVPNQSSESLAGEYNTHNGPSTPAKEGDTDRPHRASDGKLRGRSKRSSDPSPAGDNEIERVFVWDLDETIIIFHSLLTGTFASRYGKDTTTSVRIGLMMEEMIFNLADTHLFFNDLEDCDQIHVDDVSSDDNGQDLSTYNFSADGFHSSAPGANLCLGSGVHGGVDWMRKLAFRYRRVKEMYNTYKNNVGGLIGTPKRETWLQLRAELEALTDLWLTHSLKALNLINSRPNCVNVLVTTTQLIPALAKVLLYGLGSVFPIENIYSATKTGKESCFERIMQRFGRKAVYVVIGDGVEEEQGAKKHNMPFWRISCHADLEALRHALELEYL
Target sequence (Q15475 whole entry, looked up): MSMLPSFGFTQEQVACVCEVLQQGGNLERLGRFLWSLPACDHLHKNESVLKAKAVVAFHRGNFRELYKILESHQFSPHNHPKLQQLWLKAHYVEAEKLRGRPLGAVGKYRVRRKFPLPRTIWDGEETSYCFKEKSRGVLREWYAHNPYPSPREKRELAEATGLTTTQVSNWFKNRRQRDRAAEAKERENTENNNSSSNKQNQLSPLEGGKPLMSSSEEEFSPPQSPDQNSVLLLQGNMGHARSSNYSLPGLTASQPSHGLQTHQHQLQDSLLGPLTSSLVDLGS
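Six1/Eya2 binding was read as AlphaScreen signal after compounds were pinned into GST-Six1 plus His-tagged Eya2 (5X stock 250/500 nM) in pH 8.0 Tris/NaCl/TCEP buffer, beads added, then incubated 1 h, 37 C, dark.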
TGFb SMAD3 inh: TGF-b pathway inhibition. HepG2 CAGA-GFP TGF-b/SMAD3 reporter, GFP fluorescence, 18 h; TGF-beta stimulated, 500 pg/mL final. Potency, µM (series often up to 46.1 µM), without a hit: top-dose activity, negative = inhibition, hits mostly inhibitors. actives 1.2% (n = 410,000). AID 588855; note: potency is the fitted concentration of half-maximal effect; % is set by controls: 0 for no effect and ±100 for the full control effect; nearly all actives have a fitted effect of over 65% in size
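Cell-based qHTS in HEPG2 carrying a CAGA-GFP Smad reporter; compounds added before 500 pg/mL final TGF-beta, 18 h incubation at 37 degrees C, GFP fluorescence quantified per cell by imaging cytometry.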
* hit, by the source's call; i = inactive; ? = inconclusive; . = no result shown; ! = not active in a repeat. Shown are actives, neighbours in structure and some others; about 2.8% of the full set was active somewhere. Unless noted, calls come from the whole dose curve; as a rule, active = well fitted curve in the direction sought with a large enough effect; inconclusive = small, poorly fitted or top-dose-only effect, or another doubt; inactive = no such curve, though single readings can be large; an effect the other way counts as inactive or inconclusive.

SMILES	CtBP-E1A inh	ATXN2 expr inh	HepG2 tox	ATXN viability	Six1-Eya2 blk	TGFb SMAD3 inh
Cc1ccc(Nc2c(-c3ccccn3)nc3ccc(C)cn23)cc1	.	.	-7%	?	-93*	?
CC1=NN(c2nc3ccccc3[nH]2)C(=O)/C1=C/N(C)C	?	?	1.6µM*	i	?	8%
CC1(C)CC(C(=O)N2CCOc3ccc(CN4CCC(Oc5cccnc5)CC4)cc3C2)CCO1 (configuration not stated)	.	.	.	i	.	.
CC(=O)NCCCc1ccc(C(=O)COC(=O)CNC(=O)c2ccc3ccccc3c2)cc1	.	.	4%	.	.	0%
CN(CC(=O)O)Cc1nc2ccccc2[nH]1	?	2%	1%	i	-76*	-2%
O=C(Oc1c(Cl)cc(Cl)c2cccnc12)c1cccc([N+](=O)[O-])c1	-98*	20µM*	-5%	i	-88*	?
O=[N+]([O-])c1ccc(O)c(/C=N/NC2=NS(=O)(=O)c3ccccc32)c1	-70*	?	-8%	?	-70*	2%
COc1cc(/C(C)=N/NC(=S)NC(C)C)cc(OC)c1OC	-8	4%	-37%	i	-10	10µM*
CCCCN(C)C(=O)c1ccc(Nc2nc(C(N)Cc3ccccc3)cs2)nc1 (configuration not stated)	?	?	-94%	?	?	?
CCOC(=O)C1CCN(C(=O)c2c(C)nn(-c3ccc(F)cc3)c2-n2cccc2)CC1	.	-1%	-84%	i	.	-95%
COc1ccccc1N1CCN(C(=O)Cn2ncc3c(=O)oc4ccccc4c32)CC1	.	?	-37%	?	.	?
Cc1ccc(N(CC(=O)Nc2cccc(Cl)c2C)S(=O)(=O)c2c(C)noc2C)cc1	.	?	-31%	?	.	?
Cc1cc(C)c(Cn2cnc(-c3ccc([N+](=O)[O-])cc3)c2)c(C)c1	44	-25%	-32%	i	18	?
O=C(Nc1nc2ccccc2[nH]1)c1ccccc1F	28	2%	2.2µM*	i	16	1%
COc1ccc(NC(=S)NC(NC(=O)c2ccccc2Cl)C(Cl)(Cl)Cl)c([N+](=O)[O-])c1 (configuration not stated)	6	29%	-35%	i	-19	-18%
CCCN(CCC)C(=O)CC(c1ccccc1)c1cc(C)ccc1O (configuration not stated)	1	3%	-42%	i	-4	?
Cc1ncc(CO)c(/C=N/NC(=O)c2cc(Br)ccc2O)c1O	.	.	17%	i	?	19%
OC1CCN(Cc2ccc3c(c2)CN(C/C=C/c2ccco2)CCO3)CC1	.	.	.	i	.	.
C[C@]12c3[nH]c4cc(-c5ccco5)ccc4c3CCN1C(=O)[C@@H](CC(=O)NCC13CC4CC(CC(C4)C1)C3)C[C@@H]2C(=O)N1CCCCC1	-17	?	-40%	?	-17	?
OCCCNc1ncnc2c1ncn2[C@H]1CN(Cc2ccc(-c3ccccc3)cc2)C[C@@H](CO)O1	-28	-22%	-23%	i	-4	-14%
CC1=C(C(=O)N(C(C)C)C(C)C)CC(CC(=O)NCc2cccs2)C(=O)N1Cc1ccc(C(C)(C)C)cc1 (configuration not stated)	1	?	16µM*	?	6	?
Cc1ccc(-c2cn3c(n2)sc2cc(C(=O)NCCCN4CCCCCC4)ccc23)cc1	.	.	10µM*	.	.	-101%
CCN(CC(=O)NCc1ccc(F)cc1)CC(O)COCc1cccc(OC)c1 (configuration not stated)	0	-2%	-41%	i	8	13µM*
COc1ccccc1C(=O)Nc1ccc2nc3n(c(=O)c2c1)CCCC3	-10	121%	-3%	i	-3	-6%
COc1cccc(CNc2ccc(N3CCC(C)CC3)cc2)c1OC	-70*	-14%	-39%	i	-72*	?
SMILES	CtBP-E1A inh	ATXN2 expr inh	HepG2 tox	ATXN viability	Six1-Eya2 blk	TGFb SMAD3 inh
O=C(CCOc1ccccc1)N(Cc1cccnc1)c1nc2c(Cl)cccc2s1	.	.	13µM*	.	.	?
O=C(CCCCCCNC(=O)c1cnc(N(c2ccccc2)c2ccccc2)nc1)NO	.	138%	.	.	.	.
CC(C)OC(=O)[C@H](C)N[P@](=O)(OC[C@H]1O[C@@H](n2ccc(=O)[nH]c2=O)[C@](C)(F)[C@H]1O)Oc1ccccc1	.	-7%	.	.	.	.
OCCNc1c2ccccc2nc2ccccc12	-12	19µM*	3%	.	-21	?
COc1ccc(CCC(C)NCc2ccc(Cl)c(Cl)c2)cc1 (configuration not stated)	23	-25%	8.9µM*	i	17	13µM*
Cc1ncc2c(c1CNC(=O)c1cncs1)CCN(C(=O)c1ccsc1)C2	.	.	.	i	.	.
C=CCNc1oc(-c2ccc(-c3ccccc3)cc2)nc1C#N	.	?	-39%	?	.	10µM*
Cc1ccc2c(c1)CN(CCNC(=O)C(C)Oc1ccccc1)CC(C)O2 (configuration not stated)	.	.	.	i	.	.
COCCNC(=O)C(=O)NNS(=O)(=O)c1ccc(Cl)cc1	12	8%	-12%	i	2	-18%
CC(C)(C)c1ccc(N/N=C(\C#N)S(=O)(=O)C(C)(C)C)cc1	-8	-32%	-43%	?	-12	?
CSC(SC)=C(C#N)C(=O)c1ccccc1	7	22µM*	-134%	.	-1	?
O=C(O)CSCC(=O)Nc1ccc(C2CCCCC2)cc1	5	2.2µM*	-84%	i	11	-4%
COCCn1c(SCc2nc3sc(C(=O)OC)c(C)c3c(=O)[nH]2)nc2ccccc21	1	3%	-14%	i	3	24%
CN1CCN(c2ccc(-c3ccc4ccccc4n3)cc2)CC1	1	0.38µM*	-34%	.	-4	0%
CCN(CC)CCCNc1nc(-c2ccccc2)nc2ccccc12	8	?	-22%	?	-6	-13%
CCc1ccc(-n2c(SCc3ccccc3F)nc3[nH]ncc3c2=O)cc1	.	?	-109%	20µM*	.	?
Cc1nc2ccccc2n1/N=C/c1ccc([N+](=O)[O-])o1	-9	?	-106%	i	-10	11µM*
Cc1cccc(C(=O)OCc2cc(=O)n3ccsc3n2)c1	.	21%	-1%	i	.	-7%
COc1cc(-c2cnc3c(NC=O)cc(-c4cccc(NC(C)=O)c4)cn23)cc(OC)c1OC	-22	-13%	9%	i	-21	?
Cc1nc2ccc(C(=O)N3CCc4c(cnc(C)c4CNC(=O)/C=C/c4cccs4)C3)cc2nc1C	.	.	.	i	.	.
